Screen size: about 360,000 compounds; about 17,000 (4.7%) were called active. Not shown: some 5% with an inconclusive outcome. This is one part of a sample in which actives are shown more often than they occur. Values without a mark were called inactive. Rule as the data show it: active = activity change below about -50%; inconclusive = mostly about -30% to -49%; inactive = weaker than that.
Assay: qHTS for Inhibitors of Inflammasome Signaling: IL-1-beta AlphaLISA Primary Screen
Settings: THP-1 LPS/ATP IL-1B secretion, 16 h; at 57.5 µM, stronger effect = lower value
Outline: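 Secreted IL-1B measured by AlphaLISA bead assay after 16 h compound exposure of THP-1 cells; compounds (final up to 57.5 uM) added 1 h before LPS (250 ng/mL) and ATP (1.25 mM) stimulation; lower signal means less secretion.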
Molecule `CC1CCCN(CCOCCOc2ccccc2-c2ccccc2)C1` (stereo unspecified) has an activity change of -6.75%.
For `CC(C)CN1CCC1(C)C(=O)Nc1ccc(OC(F)F)cc1` (stereo unspecified), the activity change was 14.2%.
`O=C(COc1ccc(Br)cc1)OCC(=O)c1ccc[nH]1` gave an activity change of -7.68%.
With `COc1cc(/C=N/N2CCN(c3ccccc3)CC2)ccc1OC(C)=O` the activity change was -4.61%.
`CC(C)(C)OC(=O)C[C@@H]1C/C=C\C[C@@H](CC(=O)N(CCO)Cc2ccccc2)C(=O)N[C@H](Cc2ccccc2)COC1=O` gave an activity change of -12.5%.
With `O=[N+]([O-])c1ncc(Br)cc1Nc1ccccc1` the activity change was -71.2% (active).
In the case of `CCOC(=O)C=Cc1ccc(C(=O)OCC)[nH]1`, the activity change is reported as 12.1%.
Work on `CCN1CCN(c2ccc([N+](=O)[O-])cc2C(=O)c2ccc(Cl)cc2)CC1` yielded an activity change of -7.81%.
For `CC(C)Oc1ccc(CCc2n[nH]c(=S)n2Cc2ccccc2)cc1`, the activity change was 16.3%.
For `NS(=O)(=O)c1ccc2nc(NC(=O)C3=COCCO3)sc2c1`, the activity change was 4.02%.
In the case of `O=C(Nc1cccnc1)c1cc(Cl)ccc1Cl`, the activity change is reported as -60.5% (active).
`CCc1cccc(C)c1NC(=O)COC(=O)CNC(=O)c1cccs1` gave an activity change of 16.5%.
For `O=C(Nc1nc(-c2ccco2)c(-c2ccco2)s1)c1ccco1`, the activity change was -77.4% (active).
Molecule `C[C@H]1Cn2cnc(C(=O)N[C@H](C)c3ccccc3)c2C(=O)N1` has an activity change of 56.9%.
`CCOC(=O)c1c(C)nc2c(c1C)c(=O)oc1ccccc12` gave an activity change of 7%.
Work on `O=C(COC(=O)/C=C/c1ccc(Br)o1)Nc1cccc(S(=O)(=O)N2CCOCC2)c1` yielded an activity change of 13.8%.
For `O=S(=O)(NCc1ccco1)c1cnc(Cl)c(Cl)c1`, the activity change was -67.1% (active).
`Nc1nc(NC(=O)/C=C/c2ccc(F)cc2)nn1-c1ccccc1` gave an activity change of -2.85%.
For `Cc1nnc(NC(=O)C(c2ccccc2)c2ccccc2)s1`, the activity change was -5.78%.
In the case of `S=C(NN=C1CCN(Cc2ccccc2)CC1)NC1CCCCC1`, the activity change is reported as 0%.
With `CCN1/C(=C/c2ccc3ccc(C)cc3[n+]2CC)Sc2ccccc21` the activity change was -101% (active).
Molecule `CCOC(=O)C1C(=O)NC(N2CCN(c3ccccc3)CC2)=NC1c1ccco1` (stereo unspecified) has an activity change of -8.04%.
`Cc1nnc(NC(=O)c2ccc3nccnc3c2)s1` gave an activity change of -17.3%.
`CCC(C)C1(C2CCCC2)NC(=O)NC1=O` (stereo unspecified) gave an activity change of -5.19%.
With `COc1ccc(/C=N/NC(=O)Cn2cc(C(F)(F)F)ccc2=O)cc1` the activity change was -1.55%.
`COc1ccc(CCC(=O)Nc2ccc(Cl)c(S(=O)(=O)N3CCOCC3)c2)cc1OC` showed an activity change of -24.7%.
With `O=C(CCN1CCc2ccccc2C(O)(c2ccccc2)C1)c1ccc2c(c1)OCCO2` (stereo unspecified) the activity change was -101% (active).
With `O=C1C2C3C=CC(C3)C2C(=O)N1c1ncc([N+](=O)[O-])s1` (stereo unspecified) the activity change was 6.51%.
Work on `Cc1cc(/C=C(/C#N)C(=O)Nc2ccc(Cl)cc2)c(C)n1-c1cccnc1` yielded an activity change of -3.14%.
With `COc1cc2c(C(=O)N3CCN(C)CC3)c(CSc3ccccc3)n(C)c2cc1Br` the activity change was -60.2% (active).
With `COc1ccc(C2(C)ON(c3ccccc3C(F)(F)F)C2=O)cc1` (stereo unspecified) the activity change was -62.1% (active).
Work on `Cn1nc(-c2ccccc2)c2cc([N+](=O)[O-])ccc21` yielded an activity change of -13.7%.
In the case of `Cc1ccccc1S(=O)(=O)N1[C@@H](c2cccc(Cl)c2)C(C(=O)OC(C)(C)C)=CC[C@H]1c1ccc(Cl)cc1`, the activity change is reported as -7.69%.
Molecule `CCN(CC(=O)NC1CCS(=O)(=O)C1)c1nc(-c2cccnc2)nc2ccccc12` (stereo unspecified) has an activity change of -2.86%.
`Cn1c(=O)n(C)c2cc(/C=N/NC(=O)c3cccc(Br)c3)ccc21` gave an activity change of -10.6%.
`CCN1C(=O)N[C@@H](c2ccccc2)C(C(=O)OC)=C1C` showed an activity change of 15%.
For `Cc1cc(C)nc(-n2ncc3c2CC(c2ccc(C(C)C)cc2)CC3=O)n1` (stereo unspecified), the activity change was -85.9% (active).
For `COc1ccc(C(=O)CN2C(=O)NC3(CCc4ccccc43)C2=O)c(OC)c1` (stereo unspecified), the activity change was -22.2%.
Molecule `COc1ccc(-c2cc(C3CCN(c4ncccc4[N+](=O)[O-])CC3)[nH]n2)cc1` has an activity change of -28.8%.
In the case of `CN(Cc1ccccc1)CC(O)COc1ccc(CNCc2cc3ccccc3s2)cc1` (stereo unspecified), the activity change is reported as -52.3% (active).
In the case of `O=c1c2c(-c3ccccc3)ccnc2[nH]n1-c1ccccc1`, the activity change is reported as -16.4%.
For `CC(=O)Nc1ccc(CNc2nc(NCCN(C)C)nc3cc(-c4ccccc4)sc23)cc1`, the activity change was -108% (active).
`COc1cccc(/C=C/C(=O)OCC(=O)N2CCCc3ccccc32)c1` showed an activity change of -0.538%.
With `O=C(N/N=C/c1cc([N+](=O)[O-])ccc1O)/C(=C\c1cccs1)NC(=O)c1ccccc1` the activity change was 245%.
In the case of `CN(Cc1c(F)cccc1Cl)C(=O)COC(=O)Cn1cnc2ccccc2c1=O`, the activity change is reported as 12.8%.
In the case of `Cc1ccc(C)c(S(=O)(=O)N2CCN(c3ncnc4sccc34)CC2)c1`, the activity change is reported as -53.3% (active).

From PubChem BioAssay AID743279 (National Center for Advancing Translational Sciences (NCATS), 2014)
% is scaled to controls: 0 for no effect and ±100 for the full control effect.
